# Bioassay records (PubChem)
# A selection: hits, their analogues and other compounds. The true share with any hit is near 3.4%.
# RGS12 GoLoco inh – qHTS Assay for Inhibitors of RGS12 GoLoco Motif Activity (Red Fluorophore) | Guanine nucleotide-binding protein G(i) subunit alpha-1 (Homo sapiens), P63096 | Gai1:RGS12 GoLoco peptide FP, rhodamine, 10 min | Potency, µM (titrated, usually from 61.6 µM), without a hit: at the highest dose activity, negative = inhibition, hits mostly inhibitors | 230,000 tested, 0.44% active; active means well fitted inhibition curve with a large enough effect, not every such curve was filed as active; inactive means no such curve, though single readings can be large or run the other way; further: nearly all actives have a fitted effect of over 30% in size
# Tau fluor counter – Counterscreen qHTS for Inhibitors of Tau Fibril Formation, Fluorescence Polarization. tau K18 P301L Alexa594 fluorescence, heparin fibrillization. Potency, µM (titrated, usually from 57.7 µM), for the others: at the top dose activity change, negative = decrease. 280,000 tested, 0.93% active. AID 1463, 2008; further: nearly all actives have a fitted effect of over 55% in size
#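 Human tau K18 P301L (15 uM unlabeled, 0.24 uM Alexa 594-labeled) in 100 mM sodium acetate pH 7 with 20 uM heparin, 6 hr at 37 C. ThT 30 uM added, 1 hr ambient; Alexa 594 FP and total fluorescence read at 555/632 nm.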
# JMJD2E inh – qHTS Assay for Inhibitors of Human Jumonji Domain Containing 2E (JMJD2E). Lysine-specific demethylase 4E (Homo sapiens), B2RXH2. JMJD2E catalytic domain, FDH-coupled NADH fluorescence (FDH is formaldehyde dehydrogenase). Potency, µM (titrated, usually from 57.1 µM), inactives show top-dose activity change, negative = inhibition, actives largely listed as inhibitors. 230,000 tested, 1.6% active; active means well fitted inhibition curve with a large enough effect, not every such curve was filed as active; inconclusive means small, poorly fitted or top-dose-only effect, or another doubt; inactive means no such curve, though single readings can be large or run the other way;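 further: 0% = wells with enzyme and -100% = buffer wells without enzyme; nearly all actives have a fitted effect of over 50% in size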
# Target sequence (B2RXH2 1-337 limits assumed): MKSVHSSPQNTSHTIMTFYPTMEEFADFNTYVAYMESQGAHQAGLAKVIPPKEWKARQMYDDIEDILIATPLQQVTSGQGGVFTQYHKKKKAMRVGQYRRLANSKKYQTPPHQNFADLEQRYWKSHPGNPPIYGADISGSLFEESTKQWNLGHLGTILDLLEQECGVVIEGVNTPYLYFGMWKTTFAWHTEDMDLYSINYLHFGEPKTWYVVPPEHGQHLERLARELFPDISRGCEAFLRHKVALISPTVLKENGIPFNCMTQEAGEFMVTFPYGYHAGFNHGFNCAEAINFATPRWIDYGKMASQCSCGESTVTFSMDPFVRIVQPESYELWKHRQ
# Tau FP inhib – qHTS for Inhibitors of Tau Fibril Formation, Fluorescence Polarization. Potency, µM (doses to about 57.7 µM), without a hit: top-dose activity, negative = inhibition, most hits filed as inhibitors. K18 P301L tau heparin fibrillization, Alexa594 FP, 6 h. AID 1468, 2008. Microtubule-associated protein tau (Homo sapiens), P10636. 280,000 tested, 0.39% active; further: nearly all actives have a fitted effect of over 55% in size
# Target sequence (P10636 561-689 P618L limits assumed): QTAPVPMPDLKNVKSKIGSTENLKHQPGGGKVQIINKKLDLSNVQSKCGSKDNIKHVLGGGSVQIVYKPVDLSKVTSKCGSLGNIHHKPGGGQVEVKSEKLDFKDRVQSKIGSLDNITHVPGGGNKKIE
#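 Heparin (20 uM) drove fibril formation of recombinant tau K18 P301L, 15 uM unlabeled with 0.24 uM Alexa 594 label, for 6 hr at 37 C in 100 mM sodium acetate pH 7. Fluorescence polarization (555/632 nm) read 1 hr after 30 uM ThT.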
# Tau ThT inhib – qHTS for Inhibitors of Tau Fibril Formation, Thioflavin T Binding; recombinant tau K18 P301L (four-repeat tau fragment), heparin-induced fibrillization, ThT fluorescence; Potency, µM (series often up to 57.4 µM), inactives show at the top dose activity, negative = inhibition, hits mostly inhibitors; 270,000 tested, 2.1% active; AID 1460, 2008; further: nearly all actives have a fitted effect of over 55% in size
#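 Heparin-induced (20 uM) aggregation of recombinant human K18 P301L tau, 15 uM unlabeled with 0.24 uM labeled, pH 7 acetate buffer, 6 hr at 37 C with compound. Fibrils quantified by 30 uM ThT fluorescence after 1 hr ambient incubation.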
# * hit, by the source's call; ? = inconclusive; nt = no result given; ! = not confirmed by another sample; [ ] = another dose, or the depositor's remark. Unless noted, the call rests on the fitted dose curve; in most records, active means well fitted curve in the direction sought with a large enough effect; inconclusive means small, poorly fitted or top-dose-only effect, or another doubt; inactive means no such curve, though single readings can be large; an effect the other way counts as inactive or inconclusive. Unless noted, on the % scale 0 is the no-effect control and ±100 the full control effect; potency means the concentration at half of the fitted maximal effect.
SMILES,RGS12 GoLoco inh,Tau fluor counter,JMJD2E inh,Tau FP inhib,Tau ThT inhib
O=C(Nc1ccc(N2CCCCC2)cc1)c1ccccc1,1%,-20%,-3%,13%,?
CCc1ccccc1NC(=O)c1sc(-n2nc(C)c(Cc3ccccc3)c2C)nc1C,nt,-5%,nt,2%,-3%
O=C1c2ccc(O)c(O)c2C(=O)c2c(O)ccc(O)c21,-25%,2.5µM*[quencher],3.5µM*,13µM*,1.4µM*
O=C(/C=C/c1cccc([N+](=O)[O-])c1)NC(=S)Nc1cccc(NC(=O)c2ccccc2Cl)c1,7%,?,1%,-2%,?
Clc1ccc(-c2csc(N/N=C/c3ccc4c(c3)OCO4)n2)cc1,-5%,11µM*[quencher],?,-2%,8.9µM*
Oc1ccccc1/C=N/Nc1nc2ccccc2o1,-8%,?,28µM*,14%,?
Cc1cc2n(n1)CCC(=O)N2Cc1ccc(C(=O)Nc2ccc(F)cc2F)cc1,nt,-9%,nt,-15%,-6%
CCOC(=O)c1c(NC(=O)C(C)Sc2cn(CCNC(=O)c3c(F)cccc3F)c3ccccc23)sc2c1CCC2 (centres undefined),nt,-23%,nt,-5%,-11%
O=C(/C=C/Nc1cccc(F)c1)c1ccco1,3%,-17%,-24%,-5%,?
COc1ccc(NC(=O)c2oc3ccccc3c2NC(=O)Cc2cccs2)c(OC)c1,nt,?,nt,-5%,-1%
Cc1cc(C2=NNC(=Nc3ccc(S(=O)(=O)N4CCOCC4)cc3)SC2)c(C)n1C,-37%,-29%,8.9µM*,-6%,?
O=C(NCc1nc2ccccc2[nH]1)c1cccc(Cl)c1,nt,-10%,nt,-2%,-11%
COc1cccc(NC(=O)Cn2c(=O)n(-c3ccc(Cl)cc3)c(=O)c3sc4ccccc4c32)c1,nt,-17%,nt,?,11%
COc1cccc(NC(=O)CSc2nc(=O)n(Cc3cccnc3)c3c2CCC3)c1,nt,-7%,nt,-10%,-11%
Cc1cccnc1Nc1nc(-c2ccc(O)cc2)cs1,5%,18µM*[quencher],-12%,12%,13µM*
CN(C)c1ccc(Nc2nc(N)c([N+](=O)[O-])c(N3CCOCC3)n2)cc1,-18%,?,3%,7%,16µM*
O=C(Nn1c(O)c(C=C2N=c3ccccc3=N2)sc1=S)c1cccc(Cl)c1,6%,13µM*[quencher],-4%,?,?
Cc1ccccc1NCc1ccc(O)c2ncccc12,-2%,-8%,7.1µM*,6%,-11%
COc1ccc(/C=N/NC(=O)c2nn(-c3ccc(Cl)cc3)c(=O)c3c(N)scc23)cc1,34%,?,?,?,10µM*
COc1cccc2[nH]c3c(N4CCCCC4)ncnc3c12,-10%,-2%,1%,3%,3%
Cc1nnc(N2CCN(c3ccccc3F)CC2)c2c1nnn2Cc1ccccc1Cl,nt,-14%,nt,0%,-10%
COC(=O)C1=C(C(=O)OC)C(c2ccccc2O)c2sc(=O)[nH]c2S1 (centres undefined),1%,-20%,?,3%,25µM*
Cc1cccc(N2CCN(C(=O)c3sc4nc5n(c(=O)c4c3C)CCC5)CC2C)c1 (centres undefined),nt,-16%,nt,-22%,-4%
COc1ccc(N/C=C\C(=O)c2ccc(C)cc2)cc1OC,-2%,?,-5%,3%,10µM*
CCOC(=O)c1cc2c(=O)n3ccccc3nc2n(CCCOC)c1=NC(=O)c1cc2ccccc2o1,nt,-27%,nt,-2%,-15%
SMILES,RGS12 GoLoco inh,Tau fluor counter,JMJD2E inh,Tau FP inhib,Tau ThT inhib
O=C(NCCCc1nc2ccccc2n1Cc1ccccc1F)c1ccco1,nt,-4%,nt,-8%,2%
S=C(Nc1ccc2c(c1)OCO2)Nc1ccc2c(c1)OCO2,-6%,?,-19%,?,25µM*
COc1cccc(C(=O)Nc2ccc3nc(N4CCOCC4)cc(C)c3c2)c1,6%,?,-10%,13%,5µM*
O=S(=O)(Nc1ccc2nc(-c3ccc(Br)o3)[nH]c2c1)c1ccccc1,3%,-27%,-8%,-1%,-17%
CCOC(=O)N1CCN(c2cc(NCCC(=O)O)c3c4c(onc24)-c2ccccc2C3=O)CC1,142%,?,-23%,32µM*,11µM*
O=[N+]([O-])c1ccc(N2CCN(C(=S)c3cccc([N+](=O)[O-])c3)CC2)cc1,13µM*,-21%,-8%,?,nt
COc1cc(O)c(C(=O)/C=C/c2ccccc2)c(OC)c1,25µM*!,-22%,8%,6%,?
Cc1ccc(C(=O)Nc2nc3ccccc3c(=O)s2)cc1,9%,-1%,-12%,-5%,-17%
FC(F)(F)c1nc2ccccc2nc1N/N=C\c1ccccc1,7%,?,?,1%,14µM*
COc1ccccc1NC(=O)CN1C(=O)CC(c2ccc(C)c(C)c2)=Nc2ccccc21,nt,-24%,nt,?,-7%
CCN1CCN(C(c2ccc(OC)cc2)c2c(O)cc(C)n(Cc3ccco3)c2=O)CC1 (centres undefined),nt,1%,nt,-10%,-11%
COc1cc(NC(=O)CCCc2nnc3n(CC(C)C)c(=O)c4sccc4n23)cc(OC)c1,nt,-27%,nt,-3%,6%
COc1ccc(-c2nc(SCC(=O)Nc3ccc4c(c3)OCO4)c(-c3ccccc3)[nH]2)cc1,nt,14µM*[quencher],nt,?,0%
COc1ccc(N=Nc2ccc(O)c3ncccc23)cc1,9%,-26%,?,?,1.4µM*
Cc1ccc(Nc2nc(-c3ccccc3)nc3ccccc23)cc1,nt,10µM*[quencher],nt,18µM*,?
COc1ccc(C(=O)c2cn(CC(=O)Nc3ccc4c(c3)OCO4)c3ccc(OC)cc3c2=O)cc1,nt,?,nt,4%,?
CCc1ccc(NC(=O)c2sc(-n3nc(C)c(Cc4ccc(OC)cc4)c3C)nc2C)cc1,nt,2%,nt,-1%,-1%
CC(C)C[C@H](NC(=O)c1nc[nH]c1C(=O)NCc1ccccc1)C(=O)OCc1ccccc1,-2%,?,-3%,?,-7%
N#CC1=C(N)N=C(SCc2cccc3ccccc23)C(C(N)=O)C12CCCCC2 (centres undefined),8%,?,5%,-6%,20µM*
CCN(CC)S(=O)(=O)c1ccc(C(=O)NCCSc2c(-c3ccc(F)cc3)[nH]c3ccccc23)cc1,nt,4.5µM*[quencher],nt,-4%,-6%
